Results from PubChem BioAssay AID588591 (National Center for Advancing Translational Sciences (NCATS), 2011).
Where “and” joins values, the source holds several entries; their conditions need not be identical. Equal entries are not always repeated. About 4,700 (1.2%) of roughly 390,000 compounds were called active. Where a call stands in place of a potency, no number is given. About 4% were inconclusive and are not listed. The sample holds actives, similar compounds and a random draw of the others, so the mix is not that of the screen. Calls follow the shape of the dose curve; as a rule, active = well fitted inhibition curve with a large enough effect; inconclusive = small, poorly fitted or top-dose-only effect, or another doubt; inactive = no such curve, though single readings can be large or run the other way. More than one record can exist for a structure, and the calls need not agree.

biological target: DNA polymerase eta (Homo sapiens) (UniProt Q9Y253); experiment: qHTS for Inhibitors of Polymerase Eta; conditions: recombinant Pol eta, fluorescent DNA replication assay; series mostly up to 114 µM
Procedure, shortened: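 Pol eta (10 nM) was preincubated with compounds for 15 min at room temperature, after which fluorescent replication substrate (50 nM final) was added to start the reaction. Fluorescence was read kinetically at 0 and 10 min.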
Potency is read from the fitted curve at half-maximal effect.

Sequence of DNA polymerase eta (Homo sapiens) (Q9Y253 whole entry, looked up): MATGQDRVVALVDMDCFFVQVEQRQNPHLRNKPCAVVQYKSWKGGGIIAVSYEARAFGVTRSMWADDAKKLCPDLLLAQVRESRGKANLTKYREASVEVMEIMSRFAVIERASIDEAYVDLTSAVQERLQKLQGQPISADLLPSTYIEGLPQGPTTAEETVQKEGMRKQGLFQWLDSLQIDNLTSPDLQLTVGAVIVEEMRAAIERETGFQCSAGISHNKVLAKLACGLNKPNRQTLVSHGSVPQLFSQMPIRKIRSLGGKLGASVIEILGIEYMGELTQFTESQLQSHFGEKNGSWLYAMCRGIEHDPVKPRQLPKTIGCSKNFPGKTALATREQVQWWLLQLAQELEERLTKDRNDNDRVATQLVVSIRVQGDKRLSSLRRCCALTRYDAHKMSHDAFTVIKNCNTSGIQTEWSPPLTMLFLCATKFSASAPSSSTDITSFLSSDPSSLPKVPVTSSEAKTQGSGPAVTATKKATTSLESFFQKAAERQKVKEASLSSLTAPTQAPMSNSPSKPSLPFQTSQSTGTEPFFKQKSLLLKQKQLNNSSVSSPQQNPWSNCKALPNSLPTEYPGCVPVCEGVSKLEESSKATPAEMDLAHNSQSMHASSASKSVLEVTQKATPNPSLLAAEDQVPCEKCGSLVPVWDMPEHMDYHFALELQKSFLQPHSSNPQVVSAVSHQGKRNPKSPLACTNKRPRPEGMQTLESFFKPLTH

| Compound | Potency |
| --- | --- |
| Cc1ccc(/C=C/C(=O)Nc2ccc([N+](=O)[O-])c(NC(=O)/C=C/c3ccc(C)o3)c2)o1 | 8.91 µM (active) |
| COc1ccc(CCNc2ncnc3c2cnn3-c2ccc(C)cc2)cc1 | inactive |
| COc1ccc(C)cc1NC(=O)c1[nH]c(C)c(C(C)=O)c1C | inactive |
| CCOc1cccc(CC(=O)N2CCc3c([nH]c4ccccc34)C2c2ccc(F)cc2)c1OCC (stereo unspecified) | inactive |
| CCOc1ccc(S(=O)(=O)N2CCC(C(=O)NCc3ccccn3)CC2)cc1Cl | inactive |
| C=CCn1c(=S)[nH]c2scc(-c3ccco3)c2c1=O | 17.8 µM (active) |
| C=CC1(C)CC(=O)C2(O)C(C)(O1)C(OC(C)=O)C(O)C1C(C)(C)CCC(O)C12C (stereo unspecified) | inactive |
| Cc1ccc(Nc2c(-c3ccc(C)cc3)nc3cnccn23)cc1 | inactive |
| CO/N=C(\C(=O)N[C@@H]1C(=O)N2C(C(=O)O)=C(COC(C)=O)CS[C@H]12)c1csc(N)n1 (stereo in doubt) | inactive and 20 µM (active) and 28.2 µM (active) |
| CCN(C(=O)Cn1cc(S(=O)(=O)N2CCN(c3ccccc3F)CC2)c2ccccc2c1=O)c1ccc(C)c(C)c1 | inactive |
| COc1ccc(OC)c(NC(=O)/C=C/c2ccc(C)o2)c1 | inactive |
| CCc1ccc(S(=O)(=O)Nc2cc3c(C(=O)OCc4ccccc4)c(C)oc3c3ccccc23)cc1 | inactive |
| COc1ccccc1C(=O)NC(=O)COC(=O)c1ccco1 | inactive |
| CC(/C=C/C1(O)C(C)CC(=O)CC1(C)C)OC1OC(CO)C(O)C(O)C1O (stereo unspecified) | 31.6 µM (active) |
| CC(=O)Nc1ccc(NC(=O)C2CCCN(S(=O)(=O)c3ccc4c(c3)CCCC(=O)N4)C2)cc1 (stereo unspecified) | inactive |
| CC(=O)Nc1cccc(NC(=O)CSc2nccn2Cc2ccc3c(c2)OCO3)c1 | inactive |
| COc1ccc(-c2nn(CC(=O)NC3CCCC3)c3c2cnc2ccc(F)cc23)cc1 | inactive |
| COc1ccc(-c2nc3ccc(C(=O)NCc4ccc(C)cc4)cc3nc2-c2ccc(OC)cc2)cc1 | inactive |
| O=C1/C(=C\c2ccc([N+](=O)[O-])cc2)CS(=O)(=O)C/C1=C/c1ccc([N+](=O)[O-])cc1 | 15.8 µM (active) |
| COc1ccccc1N1CC(C(=O)Nc2nnc(SCC(=O)NCC3CCCO3)s2)CC1=O (stereo unspecified) | inactive |
| Cc1ccccc1N1CC(C(=O)Nc2nnc(SCCC3OCCO3)s2)CC1=O (stereo unspecified) | 20 µM (active) |
| O=C(c1cccs1)c1cn(CCOc2ccc(Cl)cc2)c2ccccc12 | inactive |
| Cc1ccc(-c2nc(SCc3ccc(Br)cc3)n3[nH]c(=O)cc3n2)cc1 | 20 µM (active) |

| Compound | Potency |
| --- | --- |
| N#Cc1ccccc1CN1C(=O)S/C(=C/c2cccn2-c2cccc(C(=O)O)c2)C1=O | 3.16 µM (active) |
| COc1cccc(NC(=O)C(=O)NCC(c2ccc3c(c2)OCO3)N2CCN(C)CC2)c1 (stereo unspecified) | inactive |
| COc1ccc(-c2nc3c(c(SCC(=O)Nc4ccc(C(=O)O)cc4)n2)Cc2ccccc2O3)cc1 | 7.94 µM (active) |
| Cc1ccc(Cc2c(C)nc3nc(SCC(=O)NCCN4CCOCC4)nn3c2C)cc1 | inactive |
| COc1ccc(-c2c(C)c3ccc(O)c(CN4CCN(C)CC4)c3oc2=O)cc1OC | inactive |
| Cc1c(-c2cccc(NC(=O)C(C)(C)C)c2)nc2ncccn12 | inactive |
| Cc1ccc2nc(-c3ccc(O)cc3)c(Nc3ccc4c(c3)OCO4)n2c1 | inactive |
| O=C(Nc1cc(Cl)cc(Cl)c1)c1ccc2c(c1)N(Cc1cccc(Cl)c1)C(=O)c1ccccc1S2=O (stereo unspecified) | inactive |
| C=C1c2c(Cl)ccc(O)c2C(O)=C2C(=O)[C@]3(O)C(O)=C(C(N)=O)C(=O)[C@@H](N(C)C)[C@@H]3[C@@H](O)C12 (stereo partly specified) | 35.5 µM (active) |
| O=C(c1cc2c(s1)CCC2)N1CCN(c2ccccc2)CC1 | 10 µM (active) |
| CC(C(=O)Nc1ccc(O)c(C(=O)O)c1)N1C(=O)/C(=C/c2cccs2)SC1=S (stereo unspecified) | 79.4 µM (active) |
| COc1ccc(CNc2nc(-c3ccc(Cl)cc3)nn2C(=O)c2ccccc2)cc1 | inactive |
| COc1ccc(SCc2cc(=O)c3ccc(C)c(C)c3[nH]2)cc1 | inactive |
| O=C(CCSCc1cccc(F)c1)NCc1ccccc1 | inactive |
| COc1ccc(OCc2n[nH]c(=S)n2N)cc1 | inactive |
| COc1ccc(-c2ccnc(SCC(=O)N3CCOCC3)n2)cc1 | inactive |
| COc1cccc(CNC(=O)CN2C(=O)CCc3cc(S(=O)(=O)N4CCOCC4)ccc32)c1 | inactive |
| COc1ccc(-n2ccnc(NCCc3ccc(Cl)cc3)c2=O)cc1OC | inactive |
| CCOC(=O)c1c(NC(=O)/C(C#N)=C/c2ccccc2)sc2c1CCC2 | inactive |
| CCOC(=O)c1sc(NC(=O)CSc2nc(O)c(Cc3ccccc3)c(=O)[nH]2)nc1C | inactive |
| Cc1cccc(N(C)C(=O)CS(=O)(=O)c2cccc3nsnc23)c1 | inactive |
| Clc1ccccc1CSc1nncn2c1cc1occc12 | inactive |
| Cc1ccc(NC(=O)CSc2nc3c([nH]c4ccccc43)c(=O)n2-c2ccccc2)cc1Cl | inactive |

| Compound | Potency |
| --- | --- |
| Cc1ccc(S(=O)(=O)N2[C@@H](c3ccccc3F)C(C(=O)O)=CC[C@H]2c2ccc(Cl)cc2)cc1 | inactive |
| CCN(CC)CCCC(C)Nc1ccnc2cc(Cl)ccc12 (stereo unspecified) | inactive |
| CCCOc1ccc(C2c3c(-c4ccccc4O)n[nH]c3C(=O)N2Cc2cccnc2)cc1 (stereo unspecified) | inactive |
| COc1ccc(OC)c(NC(=O)C2CCN(S(=O)(=O)c3ccc(C)cc3)CC2)c1 | inactive |
| CCN(CC)S(=O)(=O)c1cc(C(=O)Nc2ccccn2)ccc1C | inactive |
| COc1ccc(OC)c2sc(N3CCN(C(=O)C4COc5ccccc5O4)CC3)nc12 (stereo unspecified) | inactive |
| CC1=C(C(=O)Nc2ccccc2)C(c2ccc(C)cc2)n2nc(SCc3ccccc3C)nc2N1 (stereo unspecified) | inactive |
| COc1ccccc1OCCCn1c(-c2ccc(Cl)cc2)nc2ccccc2c1=O | inactive |
| CN(CCOc1ccccc1)Cc1nc2cc(Cl)ccc2c(=O)[nH]1 | inactive |
| O=C(Nc1ccc(S(=O)(=O)Nc2nccs2)cc1)c1cc(-c2ccncc2)nc2ccccc12 | 12.6 µM (active) |
| CCc1cc2c(cc(C(=O)OC)n2Cc2nc(-c3ccc(C)cc3)oc2C)s1 | inactive |
| Cc1cccc(NC(=O)c2ccc(F)c(S(=O)(=O)N(C)C3CCCCC3)c2)c1 | inactive |
| Cc1ccc(-c2cc(C(=O)NN)n[nH]2)o1 | inactive |
| COc1cc(OC)cc(C(=O)Nc2nnc(SCC(=O)NCC3CCCO3)s2)c1 (stereo unspecified) | inactive |
| CC(=O)c1ccc(NC(=O)CSc2c(C(C)C)cnc3c2c(=O)n(C)c(=O)n3C)cc1 | inactive |
| O=C(O)c1cccc2c1C(=O)N(C1CCCC1)C2 | inactive |
| CCOC(=O)C1Nc2ccc(C(F)(F)F)cc2C2C=CCC12 (stereo unspecified) | 79.4 µM (active) |
| CCOc1ccccc1CNCc1c(C(=O)O)c(C)n(Cc2ccc(C)cc2)c1C | inactive |
| COC1=C/C(=C/c2c(N)n3nc(CC(=O)N4CCOCC4)sc3nc2=O)C=CC1=O | 44.7 µM (active) |
| CC(C)(C)C1CCc2c(sc(NC(=O)c3ccccc3F)c2C(=O)N2CCCCC2)C1 (stereo unspecified) | inactive |
| Cc1nn(CC(=O)NCCc2ccccc2)c(=O)c2c1sc1ccccc12 | inactive |
| CC(C)(CNC(=O)c1ccc(Cl)c(S(=O)(=O)N2CCc3ccccc3C2)c1)N1CCOCC1 | inactive |
| Cc1ccc(NC(=O)CN2C(=O)CC(C)Sc3ccccc32)c(C)c1 (stereo unspecified) | inactive |

| Compound | Potency |
| --- | --- |
| CCCN(CCC)C(=O)C(Cc1ccccc1)NS(=O)(=O)c1ccc2c(c1)c(=O)n(C)c(=O)n2C (stereo unspecified) | inactive |
| CCCN(CCC)CCCNC(=O)Cn1cc2c(n1)-c1c(oc(C(=O)N3CCCC3)c1C)CC2 | inactive |
| Cc1ccc(Cc2cnc(N)s2)o1 | 79.4 µM (active) |
| Cc1csc2nc(COC(=O)c3ccccc3NC(=O)c3ccccc3Cl)cc(=O)n12 | inactive |
| CC(=O)c1sc(N2C(=O)c3oc4ccccc4c(=O)c3C2c2ccc(C)cc2)nc1C (stereo unspecified) | inactive |
| CCOc1cccc2c1N[C@@H](c1ccc(C(=O)O)cc1)[C@H]1CC=C[C@@H]21 | 8.91 µM (active) |
| Cc1ccc2nc(CNC(=O)c3ccccc3)[nH]c2c1 | inactive |
| CC(=O)c1ccc(S(=O)(=O)Nc2ccc(-c3ccc4nncn4n3)cc2)cc1 | 20 µM (active) |
| C[C@@H]1O[C@@H](OC[C@H]2O[C@@H](Oc3c(-c4ccc(O)cc4)oc4cc(O)cc(O)c4c3=O)[C@H](O)[C@@H](O)[C@@H]2O)[C@H](O)[C@H](O)[C@H]1O | inactive |
| COc1ccccc1Cc1nc2ccccc2nc1SCC(=O)N1CCCc2ccccc21 | inactive |
| Cc1cccc(OCCCC(=O)Nc2sc3c(c2C(N)=O)CCC(C)C3)c1 (stereo unspecified) | inactive |
| COc1cccc(CNC(=O)CCC(=O)N2CC3CCCN3c3ccccc32)c1 (stereo unspecified) | inactive |
| Cc1ccc(N2NC(=O)/C(=C/C=C/c3ccco3)C2=O)cc1C | 79.4 µM (active) |
| CCSc1ncnc2c(C#N)c3n(c12)CCCCC3 | inactive |
| COc1ccc(Cn2c(C(=O)O)c(CNCc3cccc(OC)c3)c3ccc(C)cc32)cc1 | inactive |
| CN1OC(COC(=O)c2ccc(Cl)cc2)CC1c1ccccc1 (stereo unspecified) | inactive |
| COc1ccc(NC(=O)CCCc2nnc3n(CCC(C)C)c(=O)c4sccc4n23)c(OC)c1 | inactive |
| CCCCN1CC(c2nc3ccccc3n2CCCCOc2ccc(C)cc2C)CC1=O (stereo unspecified) | inactive |
| Cc1cc(C)c2oc(C(=O)Nc3ccc(S(=O)(=O)N(C)c4ccccc4)cc3)cc(=O)c2c1 | inactive |
| CCOc1ccc(NC(=O)Cn2c(C)ccc(C#N)c2=O)cc1 | inactive |
| CCc1ccc(-n2nc(C)c3c(C)cc(=O)n(CC(=O)Nc4ccc(F)cc4C)c32)cc1 | inactive |
| COc1ccc(N2CCN(C3CCCCC3NS(=O)(=O)c3ccccc3)CC2)cc1 (stereo unspecified) | inactive |
